PubChem BioAssay AID1159580 (chemical genetic matrix, 2015)
Values joined by “and” are separate entries in the source; they are usually repeats but may differ in a detail not shown here. Equal entries are not always repeated. The campaign covered roughly 5,500 compounds. About 2,000 (36%) were called active. Roughly 18% stayed inconclusive and do not appear here. Cut-off read from the data, not from the text of the source: active = normalized growth mostly below about 0.91 (no sharp cut-off); inconclusive = no clear call, values can overlap the other calls; inactive = mostly above about 0.92. This is one part of the list.

Assay: chemical genetic growth profiling, strain panel (AID 1159580);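 note: tested at 20 µM; growth read once vehicle control cultures reached saturation at 30 °C; 1 = growth at the plate median or of vehicle wells; lower values mean less growth of the strain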
Conditions: S. cerevisiae deletion strains, growth OD

Measured: normalized growth

COc1cc2c(cc1OC)[C@@H]1C(=O)c3ccc4oc(C(C)C)cc4c3O[C@@H]1CO2
inactive: locus YAL021C, strain ccr4, hits give low values 0.983 | locus YAL026C, strain drs2, hits give low values 0.995 | locus YAL030W, strain snc1, hits give low values 1 | locus YBL061C, strain skt5, hits give low values 0.995 | locus YBR009C, strain hhf1, hits give low values 0.992 | locus YBR021W, strain FUR4, hits give low values 1.01 | locus YBR023C, strain chs3, hits give low values 0.996 | locus YBR171W, strain sec66, hits give low values 0.999 | locus YBR229C, strain ROT2, hits give low values 1.01 | locus YBR231C, strain swc5, hits give low values 0.992 | locus YBR279W, strain paf1, hits give low values 0.996 | locus YCL011C, strain gbp2, hits give low values 0.97 | locus YCL016C, strain dcc1, hits give low values 0.993 | locus YCL029C, strain bik1, hits give low values 1.07 | locus YCL061C, strain MRC1, hits give low values 0.981 | locus YCL069W, strain vba3, hits give low values 1 | locus YCR088W, strain abp1, hits give low values 0.993 | locus YDL005C, strain med2, hits give low values 0.981 | locus YDL035C, strain GPR1, hits give low values 1.02 | locus YDL040C, strain nat1, hits give low values 0.989 | locus YDL074C, strain BRE1, hits give low values 1.04 | locus YDL101C, strain DUN1, hits give low values 1.01 | locus YDL185W, strain tfp1, hits give low values 1.01 | locus YDL192W, strain arf1, hits give low values 1.04 | locus YDR001C, strain nth1, hits give low values 0.979 | locus YDR069C, strain doa4, hits give low values 1.08 | locus YDR101C, strain arx1, hits give low values 1.02 | locus YDR137W, strain rgp1, hits give low values 0.992 | locus YDR150W, strain NUM1, hits give low values 1.02 | locus YDR159W, strain sac3, hits give low values 0.985 | locus YDR162C, strain NBP2, hits give low values 1.04 | locus YDR195W, strain ref2 0.982 | locus YDR297W, strain sur2, hits give low values 1.02 | locus YDR318W, strain mcm21, hits give low values 1.04 | locus YDR334W, strain swr1, hits give low values 0.977 | locus YDR335W, strain msn5, hits give low values 0.986 | locus YDR388W, hits give low values 1.02 | locus YDR392W, strain spt3, hits give low values 0.996 | locus YDR502C, strain sam2, hits give low values 1.03 | locus YEL003W, strain gim4, hits give low values 1.01 | locus YEL037C, strain rad23, hits give low values 0.995 | locus YEL061C, strain CIN8 (second series), hits give low values 0.984 | locus YER015W, strain faa2, hits give low values 0.99 | locus YER016W, strain bim1, hits give low values 0.971 | locus YER110C, hits give low values 1 | locus YER111C, strain swi4, hits give low values 0.977 | locus YER155C, strain BEM2 (second series), hits give low values 0.973 | locus YER155C, strain BEM2, hits give low values 1.02 | locus YER167W, strain BCK2, hits give low values 1.02 | locus YFR010W, strain ubp6, hits give low values 0.998 | locus YGL078C, strain dbp3, hits give low values 1.03 | locus YGL086W, strain mad1, hits give low values 1.02 | locus YGL167C, strain pmr1, hits give low values 0.982 | locus YGL173C, strain kem1, hits give low values 0.975 | locus YGL227W, strain vid30, hits give low values 0.982 | locus YGL240W, strain doc1, hits give low values 0.991 | locus YGL248W, strain PDE1, hits give low values 1.01 | locus YGL253W, strain hxk2, hits give low values 0.991 | locus YGR078C, strain PAC10, hits give low values 1.02 | locus YGR135W, strain pre9, hits give low values 1.08 | locus YGR252W, strain gcn5, hits give low values 1.01 | locus YHR013C, strain ard1, hits give low values 0.973 | locus YHR027C, strain rpn1, hits give low values 1 | locus YHR030C, strain SLT2, hits give low values 0.999 | locus YHR079C, strain IRE1 (second series), hits give low values 1 | locus YHR079C, strain IRE1, hits give low values 0.985 | locus YHR094C, strain hxt1, hits give low values 1.02 | locus YHR129C, strain ARP1, hits give low values 1.02 | locus YHR142W, strain chs7, hits give low values 1.01 | locus YHR200W, strain rpn10, hits give low values 1.03 | locus YIL066C, strain RNR3, hits give low values 1.02 | locus YIL073C, strain SPO22, hits give low values 1.06 | locus YIL125W, strain kgd1, hits give low values 1 | locus YIR030C, strain dcg1, hits give low values 1.05 | locus YJL092W, strain hpr5, hits give low values 0.968 | locus YJL095W, strain BCK1 (second series), hits give low values 1.01 | locus YJL095W, strain BCK1, hits give low values 1.04 and 0.981 | locus YJL115W, strain asf1, hits give low values 0.957 | locus YJL129C, strain trk1, hits give low values 0.974 | locus YJL134W, strain LCB3, hits give low values 1.01 | locus YJL154C, strain vps35, hits give low values 0.984 | locus YJL164C, strain tpk1, hits give low values 1.03 | locus YJL166W, strain qcr8, hits give low values 0.975 | locus YJL168C, strain set2, hits give low values 1.01 | locus YJL187C, strain SWE1 (second series), hits give low values 1.02 | locus YJR043C, strain POL32, hits give low values 1.02 | locus YJR066W, strain TOR1, hits give low values 0.907 | locus YKL009W, strain mrt4, hits give low values 0.918 | locus YKL068W, hits give low values 0.996 | locus YKL085W, strain MDH1 (second series), hits give low values 0.989 | locus YKL085W, strain MDH1, hits give low values 0.989 | locus YKL160W, strain elf1, hits give low values 0.99 | locus YKL190W, strain CNB1, hits give low values 1.02 | locus YKR001C, strain vps1, hits give low values 1.02 | locus YKR026C, strain gcn3, hits give low values 1 | locus YKR091W, strain srl3, hits give low values 0.984 | locus YLL001W, strain dnm1, hits give low values 0.972 | locus YLL026W, hits give low values 0.976 | locus YLL041C, strain sdh2, hits give low values 1.02 | locus YLR027C, strain aat2, hits give low values 0.999 | locus YLR039C, strain RIC1, hits give low values 1.1 | locus YLR058C, strain SHM2, hits give low values 1.01 | locus YLR102C, strain apc9, hits give low values 1.02 | locus YLR113W, strain HOG1, hits give low values 1.05 | locus YLR221C, strain rsa3, hits give low values 0.959 | locus YLR258W, strain gsy2, hits give low values 0.992 | locus YLR262C, strain YPT6 (second series), hits give low values 1.02 | locus YLR262C, strain YPT6, hits give low values 1.06 | locus YLR268W, strain sec22, hits give low values 1.02 | locus YLR320W, strain mms22, hits give low values 0.986 | locus YLR330W, strain CHS5, hits give low values 1.02 | locus YLR342W, strain FKS1 (second series), hits give low values 1.03 | locus YLR342W, strain FKS1, hits give low values 0.982 | locus YLR357W, strain rsc2, hits give low values 0.986 | locus YLR370C, strain arc18, hits give low values 0.981 | locus YLR371W, strain rom2, hits give low values 1.06 | locus YLR384C, strain iki3, hits give low values 0.993 | locus YLR418C, strain cdc73, hits give low values 1.01 | locus YML016C, strain PPZ1, hits give low values 1.02 | locus YML032C, strain rad52, hits give low values 1.01 | locus YML120C, strain ndi1, hits give low values 0.99 | locus YML124C, strain tub3, hits give low values 1.03 | locus YMR058W, strain fet3, hits give low values 0.968 | locus YMR078C, strain ctf18, hits give low values 1.02 | locus YMR125W, strain sto1, hits give low values 0.976 | locus YMR129W, hits give low values 0.985 | locus YMR205C, strain PFK2, hits give low values 0.987 | locus YMR223W, strain ubp8, hits give low values 1.01 | locus YMR231W, strain pep5, hits give low values 0.985 | locus YMR307W, strain GAS1, hits give low values 0.974 | locus YNL067W, strain RPL9B, hits give low values 1.02 | locus YNL071W, strain lat1, hits give low values 1.05 | locus YNL183C, strain NPR1, hits give low values 0.956 | locus YNL209W, strain ssb2, hits give low values 0.993 | locus YNL233W, strain BNI4, hits give low values 1.05 | locus YNL248C, strain rpa49, hits give low values 0.976 | locus YNL250W, strain rad50, hits give low values 1.02 | locus YNL271C, strain bni1, hits give low values 1.02 | locus YNL298W, strain CLA4, hits give low values 1.03 | locus YNL307C, strain MCK1, hits give low values 1.03 | locus YNL322C, strain KRE1 (second series), hits give low values 1 | locus YNL322C, strain KRE1, hits give low values 1.01 | locus YNR049C, strain mso1, hits give low values 0.982 | locus YNR052C, strain pop2, hits give low values 1.01 | locus YOL006C, strain TOP1, hits give low values 1.11 | locus YOL012C, strain htz1 0.869 | locus YOL147C, strain pex11, hits give low values 1.04 | locus YOR001W, strain rrp6, hits give low values 0.979 | locus YOR061W, strain CKA2, hits give low values 1.02 | locus YOR069W, strain VPS5, hits give low values 1.01 | locus YOR070C, strain gyp1, hits give low values 0.987 | locus YOR080W, strain dia2, hits give low values 0.965 | locus YOR083W, strain WHI5, hits give low values 0.987 | locus YOR106W, strain vam3, hits give low values 0.991 | locus YOR136W, strain idh2, hits give low values 1 | locus YOR144C, strain elg1, hits give low values 1.02 | locus YOR184W, strain ser1, hits give low values 1.05 | locus YOR231W, strain MKK1, hits give low values 0.975 | locus YOR265W, strain rbl2, hits give low values 1 | locus YOR270C, strain vph1, hits give low values 1.07 | locus YOR290C, strain snf2, hits give low values 0.978 | locus YOR316C, strain cot1, hits give low values 1 | locus YPL051W, strain arl3, hits give low values 0.985 | locus YPL078C, strain atp4, hits give low values 0.989 | locus YPL106C, strain sse1, hits give low values 1.03 | locus YPL240C, strain hsp82, hits give low values 1 | locus YPL256C, strain CLN2, hits give low values 0.988 | locus YPR119W, strain clb2, hits give low values 1.01 | locus YPR141C, strain kar3, hits give low values 1.06 | locus YPR163C, strain tif3, hits give low values 1.02 | locus YPR167C, strain met16, hits give low values 1.05 | strain wtn01, hits give low values 1.04
